# From PubChem BioAssay AID720624 (Broad Institute, 2013)
# Results with a measured potency or affinity are listed apart. Records with an inconclusive call do not appear. Calls of active or inactive are those of the source.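 How the source made its calls: active means viability loss with half-maximal concentration at most twice the top valid dose, at 8, 24 and 48 hours; inconclusive means timepoint results disagree; inactive means inactive at all three timepoints.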
# Experiment: cytotoxicity in SNB-75 CNS cells – cell-based, CellTiter-Glo ATP luminescence, several timepoints, dry powder, mechanism study for HRAS target identification, late-stage follow-up (AID 720624)
smiles,measurement,value
Cc1onc(C(=O)N2CCN(C(c3ccncc3)c3ccncc3)CC2)c1[N+](=O)[O-],outcome,inactive
